Drawing on PubChem BioAssay (NCATS), this text covers Potency for 40 compounds.

Results filed as inconclusive are left out. The source made the active and inactive calls. The call rests on the fitted dose curve; in most records, active means well fitted cell-killing curve with a large enough effect; inconclusive means small, poorly fitted or top-dose-only effect, or effect the other way; inactive means no such curve, though single readings can be large or run the other way.
Potency means the concentration at half of the fitted maximal effect.

The test can be described thus: Viability qHTS for spleen associated tyrosine kinase inhibitor (SYKi) drug resistant MV4-11 cells (AID 1963824). Further: nearly all actives have a fitted effect of over 35% in size. The following applies: SYKi-resistant MV4-11 viability, CellTiter-Glo, 72 h; series mostly up to 45 µM. A digest of the protocol:
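SYK-inhibitor-resistant MV4-11 AML cells were seeded at 500 per well onto compound and cultured 72 hours (37 °C, 5% CO2). CellTiter-Glo was then added, and after 10 min at room temperature, luminescence gave viability.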
(In general: qHTS replaces the single test concentration by a dilution series.)
Turning to `CC(C)CC(=O)n1cc(C(N)=O)c(=O)cc1C(O)c1ccccc1` (stereo not given), the Potency result is “inactive”.

As for `CCC(C)C(=O)O[C@H]1[C@H](O)[C@@]2(COC(C)=O)C(CC1(C)C)C1=CCC3[C@@]4(C)CC[C@H](O[C@@H]5O[C@H](C(=O)O)[C@@H](O)[C@H](O)[C@H]5O)[C@@](C)(CO)C4CC[C@@]3(C)[C@]1(C)C[C@@H]2O` (stereo not given in full), the Potency is 3.48 µM (active).

`Cc1ccc(NS(=O)(=O)c2cc3c(cc2N(C)C)CCC(=O)N3)cc1C`: the Potency is 18.4 µM (active).

For `C=C1C(O[C@@H]2O[C@H](CO)[C@@H](O)[C@H](O)[C@@H]2O)CC2C(C)(C)C(O)CCC2(C)C1CC/C(C)=C\CO` (stereo not given in full), the Potency result was “inactive”.

Take `COc1cccc(CN(C(=O)CC(C)(C)C)C2CC(C(=O)N3CCNCC3)N(Cc3ccc4c(c3)OCO4)C2)c1` (stereo not given): the Potency was 16.4 µM (active).

For the compound `C=CC(C)(O)C(O)CC1C(C)(O)C(O)C(O)C2C(C)(C)CCCC21C` (stereo not given), the Potency entry was “inactive”.

Take `C=C(C(=O)O)[C@H]1C[C@]2(C)[C@@H](O)CC[C@]23O[C@H]1C[C@@H]3C`: the Potency result is “inactive”.

`O=C1CCCC2=C1C(c1ccncc1Br)N=C(Nc1nc3ccccc3o1)N2` (stereo not given): the Potency was 18.4 µM (active).

With `C=CC(=O)Nc1cccc(CN2C(=O)N(c3c(Cl)c(OC)cc(OC)c3Cl)Cc3cnc(NCCCCN(CC)CC)nc32)c1`, the Potency is 3.66 µM (active).

On to `C=C1C(=O)OC2CC(C)=C(C(C)CCCO[C@@H]3O[C@H](CO)[C@@H](O)[C@H](O)[C@H]3O)C(O)C12` (stereo not given in full), for which the Potency entry was “inactive”.

For the compound `Cc1c(C(=O)Nc2ccc(Oc3ccnc4[nH]cc(-c5ccccc5)c34)c(F)c2)c(=O)n(-c2ccc(F)cc2)n1C`, the Potency is 0.0206 µM (active).

On to `C[C@@H]1C[C@@H]([C@@H](O)C(C)(C)O)O[C@H]2C[C@@]3(C)C(=C12)C[C@H](O)[C@H]1[C@@]2(C)CCC(=O)C(C)(C)C2CC[C@@]13C` (stereo not given in full), for which the Potency was 1.26 µM (active).

For the compound `C#C[C@]1(O)CC[C@H]2[C@@H]3CCC4=C/C(=N/O)CC[C@@H]4[C@H]3CC[C@@]21CC`, the Potency is 25.9 µM (active).

Turning to `OC[C@H]1O[C@@H](Oc2cc(O)cc(-c3cc4ccc(O)cc4o3)c2)[C@H](O)[C@@H](O)[C@@H]1O`, the Potency was 4.47 µM (active).

As for `NS(=O)(=O)c1ccc(S(=O)(=O)Nc2cccc3c(Cl)c[nH]c23)cc1`, the Potency is 0.332 µM (active).

Consider `CC1=C(C)C(=O)OC(C(C)C2C(O)CC3C4C5OC5C5(O)CC(OC6OC(CO)C(OC7OC(C)C(O)C(O)C7O)C(O)C6O)CC(O)C5(C)C4CCC32C)C1` (stereo not given), for which the Potency result was “inactive”.

Regarding `N#Cc1ccc(-c2cnc3[nH]cc(NC(=O)c4cccnc4)c3c2)cc1`, the Potency is 0.92 µM (active).

Turning to `N#C/C(=C\c1ccc(O)c(O)c1)C(=O)NCCCc1ccccc1`, the Potency is 8.2 µM (active).

For `C=CC(C)(/C=C/c1ccc(O)cc1)CCC=C(C)C` (stereo not given), the Potency was 23.1 µM (active).

As to `CC(=O)c1c(O)cc2c(c1C)C(=O)CC(O)C2` (stereo not given), the Potency entry is “inactive”.

`O=C(C1OC1/C=C/c1ccc2c(c1)OCO2)N1CCCCC1` (stereo not given): the Potency result was “inactive”.

On to `COC(=O)C1(C)c2[nH]c3ccccc3c2CCN1C(=O)CCl` (stereo not given), for which the Potency was 2.91 µM (active).

In the case of `N#Cc1cccnc1N1CCN(C(=O)c2cccc(Cc3n[nH]c(=O)c4ccccc34)c2)CC1`, the Potency was 0.186 µM (active).

As for `C/C=C(\C)C(=O)OC1C(C)C2(O)C(C=C(CO)CC3(O)C(=O)C(C)=CC32)C2C(C)(C)C12OC(C)=O` (stereo not given), the Potency is 0.112 µM (active).

For the compound `CC(C)CC[C@@H](O)[C@](C)(O)[C@H]1CC[C@@]2(O)C3=CC(=O)[C@@H]4C[C@@H](O)[C@@H](O)C[C@]4(C)[C@H]3CC[C@]12C`, the Potency entry is “inactive”.

With `COc1cc(/C=C/c2cc(O)cc(O[C@@H]3O[C@H](CO)[C@@H](O)[C@H](O)[C@H]3O)c2)ccc1O`, the Potency result was “inactive”.

Take `CC(=O)OC[C@@]12C(=O)C[C@@H](C)[C@]3(C[C@@H](c4ccoc4)OC3=O)[C@H]1CC[C@H](OC(C)=O)[C@]21CO1`: the Potency entry was “inactive”.

For the compound `C=C(C)[C@H]1CC[C@]2(C(=O)O)CC[C@]3(C)C(CCC4[C@@]5(C)CCC(=O)C(C)(C)C5CC[C@]43C)C12` (stereo not given in full), the Potency was 1.42 µM (active).

For `O=c1[nH]ccc2c(S(=O)(=O)N3CCCNCC3)cccc12`, the Potency entry is “inactive”.

In the case of `C/C=C(\C)C(=O)O[C@@H]1[C@@H](C)[C@]2(O)[C@@H]3C=C(C)C(=O)[C@H]3CC(CO)=C[C@H]2C2C(C)(C)[C@@]21OC(=O)C(C)CC` (stereo not given in full), the Potency was 0.448 µM (active).

For `COc1cc2ncnc(Nc3ccc(F)c(Cl)c3)c2cc1O`, the Potency is 9.2 µM (active).

Take `C=C1C(=O)O[C@@H]2C[C@]3(C)[C@@H](CCC(C)=O)[C@@H]3C[C@H]12`: the Potency was 18.4 µM (active).

As for `CC[C@H]1OC(=O)[C@H](C)[C@@H](O[C@H]2C[C@@](C)(OC)[C@@H](O)[C@H](C)O2)[C@H](C)[C@@H](O[C@@H]2O[C@H](C)C[C@H](N(C)C)[C@H]2O)[C@@](C)(O)C[C@@H](C)[C@@H]2N[C@@H](COCCOC)OC([C@H]2C)[C@]1(C)O`, the Potency entry was “inactive”.

For `Cc1ccc(S(=O)(=O)Nc2ccccc2N2CCCCC2)s1`, the Potency was 18.4 µM (active).

Consider `CC[C@@H]1[C@H]2CCCCN3C(=O)C[C@H]([C@@H]4[C@H]1OC(=O)[C@H]4C)[C@@H]23`, for which the Potency entry is “inactive”.

Turning to `CO[C@@H]1[C@@H](O[C@H]2O[C@@H](C)[C@H](O[C@@H]3C[C@](C)(O)[C@H](O)[C@@H](C)O3)[C@@H](N(C)C)[C@@H]2O)[C@@H](CC=O)C[C@@H](C)[C@@H](O[C@H]2CC[C@H](N(C)C)[C@H](C)O2)/C=C/C=C/C[C@@H](C)OC(=O)C[C@H]1O`, the Potency was 10.3 µM (active).

`CC(=O)O[C@@H]1CC2C(/C=C(\C)C(=O)[C@@]3(O)C[C@@H](C)[C@H](OC(=O)c4ccccc4)C3/C=C/1C)C2(C)C` (stereo not given in full): the Potency is 10 µM (active).

As to `C/C(=C\C(=O)C(C)C1CCC2C3=C(CCC21C)C1(C)CCC(=O)C(C)(C)C1(O)CC3)C(C)(C)O` (stereo not given), the Potency is 10 µM (active).

On to `CC1=C(CO)C2(C)CCCC(C)(C)C2C(O)C1O` (stereo not given), for which the Potency result is “inactive”.

Regarding `COc1ccc([C@H]2CNC(=O)C2)cc1OC1CCCC1`, the Potency entry is “inactive”.
